From PubChem BioAssay (EPA / NIEHS) come the findings set out here.

The structures appear in SMILES notation. Results filed as inconclusive are left out. The source made the active and inactive calls. Rule for the calls, unless noted: active = hit-call score of the fitted dose curve at least 0.9, where 1 is the maximum; inconclusive = response in the unintended direction; inactive = score below 0.9.

Tested on in one experiment: not listed separately
In words: Tanguay_ZF_120hpf_SWIM_legacy: (Legacy) Oregon State University Tanguay Lab 120 Hour Post-fertilization zebrafish Assay for Swim Bladder Malformation (AID 2283654).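 Note: swim bladder malformation in each larva scored yes or no under brightfield.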
Conditions: not given
An outline of the steps:
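Tropical 5D embryos dechorionated at 4 hpf; 1 embryo/well from 6 hpf; static, sealed, dark exposure at 28C until 120 hpf; final DMSO 0.64%; 5uM trimethyltin chloride positive control; swim bladder defect recorded yes/no; dead embryos not scored.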
`CC(C)c1cccc(C(C)C)c1N1C(=O)c2ccc(O)cc2C1=O`: the outcome was inactive.
Still for that read-out and setting: for `COC(=O)CC(=O)OC` the value was “inactive”.
The same measure, in the same setting: for `CCCCCCCCCCCCCCCO` the value was “inactive”.
Same read-out and setting: under `O=C1CCC(N2C(=O)c3ccccc3C2=O)C(=O)N1` (stereo not given) stands “inactive”; under `CC(C)=CCCC(C)CCO` (stereo not given), “inactive”; under `COc1ccc(/C=C/S(=O)(=O)NC(=O)c2ccc(C)cc2Cl)cc1`, “inactive”.
Consider `C=CCCCCCCCCC(=O)O`, for which the molecule was called inactive.
Still for that read-out and setting: for `Cn1c(=O)cc(Oc2ccc(F)cc2F)c2cnc(NCC(C)(C)O)nc21` the value was “inactive”; for `COC(=O)c1ccccc1O`, “inactive”; for `CCOc1cccc(-n2cc(C(=O)N3CCN(c4cc(C(=O)O)c5ccccc5c4)CC3)nc2-c2ccc(C)cc2)c1`, “inactive”.
Still for that read-out and setting: under `C=CC(=C)CCC=C(C)C` stands “inactive”; under `CCCCCCc1ccc(O)cc1O`, “inactive”.

Tested on in a further experiment: not listed separately
Kind of experiment: Tanguay_ZF_120hpf_TRUN_legacy: (Legacy) Oregon State University Tanguay Lab 120 Hour Post-fertilization zebrafish Assay for Truncated Body (AID 2283655).
Conditions: not given
An outline of the steps:
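Binary presence/absence of truncated body is recorded at 120 hpf by brightfield, with non-mortality endpoints skipped after death. Exposure is static from 6 hpf in sealed dark plates at 28C, using dechorionated wild-type zebrafish, 0.64% DMSO.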
With `O=C(O)c1cccc(N(Cc2cccnc2)c2ccc(OC(F)F)c(OC(F)F)c2)c1`, the call was inactive.
Still for that read-out and setting: for `CC(C)=CCCC(C)=CC=O` the value was “inactive”; for `Cc1ccc(C)c(O)c1`, “inactive”; for `CCOCCO`, “inactive”.
The same measure, in the same setting: for `CC/C(=C\C(=N/O)C(N)=O)C(C)[N+](=O)[O-]` (stereo not given) the value was “inactive”; for `CCCN(C1CCN(C(=O)C2CCNCC2)CC1)[C@@H]1CCc2ccc(OC)cc2C1`, “inactive”; for `O=C1OC(=O)C2C3C=CC(C3)C12` (stereo not given), “inactive”.
As for `CCC(C)(C)C(=O)O[C@H]1C[C@@H](C)C=C2C=C[C@H](C)[C@H](CC[C@@H]3C[C@@H](O)CC(=O)O3)[C@H]21`, the result was inactive.
The same measure, in the same setting: for `Cc1ccc(S(=O)(=O)O)cc1C` the value was “inactive”; for `CN(C)c1ccc(N=NS(=O)(=O)O)cc1`, “inactive”.
As to `CC[C@H](C)C(=O)O[C@H]1C[C@@H](C)C=C2C=C[C@H](C)[C@H](CC[C@@H]3C[C@@H](O)CC(=O)O3)[C@H]21`, the outcome was inactive.
Same read-out and setting: under `CC(C)=CCC/C(C)=C/CO` stands “inactive”.
On the same count and under the same terms, under `On1ccccc1=S` stands “inactive”; under `CCCCCCCCCCCCc1ccccc1`, “inactive”.
Still for that read-out and setting: for `COC(=O)CC(=O)OC` the value was “inactive”; for `CCCCCCCCCCCCCCCO`, “inactive”.
With `O=C1CCC(N2C(=O)c3ccccc3C2=O)C(=O)N1` (stereo not given), the call was inactive.
The same measure, in the same setting: under `CC(C)=CCCC(C)CCO` (stereo not given) stands “inactive”; under `COc1ccc(/C=C/S(=O)(=O)NC(=O)c2ccc(C)cc2Cl)cc1`, “inactive”; under `C=CCCCCCCCCC(=O)O`, “inactive”.
Same read-out and setting: for `Cn1c(=O)cc(Oc2ccc(F)cc2F)c2cnc(NCC(C)(C)O)nc21` the value was “inactive”; for `COC(=O)c1ccccc1O`, “inactive”; for `CCOc1cccc(-n2cc(C(=O)N3CCN(c4cc(C(=O)O)c5ccccc5c4)CC3)nc2-c2ccc(C)cc2)c1`, “inactive”.
For the molecule `CCCCCCc1ccc(O)cc1O`, the molecule was called inactive.

Tested on in the next experiment: not listed separately
In words: Tanguay_ZF_120hpf_NC_legacy: (Legacy) Oregon State University Tanguay Lab 120 Hour Post-fertilization zebrafish Assay for Notochord and Tail Malformation (AID 2283656).
Conditions: not given
An outline of the steps: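 Binary notochord-distortion calls, made by brightfield inspection, form the read-out; activity is fitted in the positive direction against DMSO. Exposure ran statically from 6 to 120 hpf at 28C with 0.64% DMSO.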
Regarding `O=C(O)c1cccc(N(Cc2cccnc2)c2ccc(OC(F)F)c(OC(F)F)c2)c1`, the call was inactive.
The same measure, in the same setting: under `CC(C)CCCCCCOC(=O)c1ccc(C(=O)OCCCCCCC(C)C)c(C(=O)OCCCCCCC(C)C)c1` stands “inactive”.
Still for that read-out and setting: for `CC(C)=CCCC(C)=CC=O` the value was “inactive”; for `Cc1ccc(C)c(O)c1`, “inactive”; for `CCOCCO`, “inactive”.
Same read-out and setting: under `CC/C(=C\C(=N/O)C(N)=O)C(C)[N+](=O)[O-]` (stereo not given) stands “inactive”; under `CCCN(C1CCN(C(=O)C2CCNCC2)CC1)[C@@H]1CCc2ccc(OC)cc2C1`, “inactive”; under `O=C1OC(=O)C2C3C=CC(C3)C12` (stereo not given), “inactive”.
As to `CCC(C)(C)C(=O)O[C@H]1C[C@@H](C)C=C2C=C[C@H](C)[C@H](CC[C@@H]3C[C@@H](O)CC(=O)O3)[C@H]21`, the call was inactive.
As for `Cc1ccc(S(=O)(=O)O)cc1C`, the call was inactive.
For the molecule `CN(C)c1ccc(N=NS(=O)(=O)O)cc1`, the result was inactive.
With `CC[C@H](C)C(=O)O[C@H]1C[C@@H](C)C=C2C=C[C@H](C)[C@H](CC[C@@H]3C[C@@H](O)CC(=O)O3)[C@H]21`, the call was inactive.
On the same count and under the same terms, for `CC(C)=CCC/C(C)=C/CO` the value was “inactive”.
What is called AC50 is the midpoint of the concentration-response curve, whichever way the signal moves. For `On1ccccc1=S`, the AC50 is 0.561 µM (active).
Consider `CCCCCCCCCCCCc1ccccc1`, for which the molecule was called inactive.
Still for that read-out and setting: for `COC(=O)CC(=O)OC` the value was “inactive”; for `CCCCCCCCCCCCCCCO`, “inactive”; for `O=C1CCC(N2C(=O)c3ccccc3C2=O)C(=O)N1` (stereo not given), “inactive”.
Still for that read-out and setting: for `CC(C)=CCCC(C)CCO` (stereo not given) the value was “inactive”.
As to `COc1ccc(/C=C/S(=O)(=O)NC(=O)c2ccc(C)cc2Cl)cc1`, the molecule was classed as inactive.
Same read-out and setting: under `C=CCCCCCCCCC(=O)O` stands “inactive”; under `Cn1c(=O)cc(Oc2ccc(F)cc2F)c2cnc(NCC(C)(C)O)nc21`, “inactive”.
`COC(=O)c1ccccc1O`: the molecule was classed as inactive.
The same measure, in the same setting: under `CCOc1cccc(-n2cc(C(=O)N3CCN(c4cc(C(=O)O)c5ccccc5c4)CC3)nc2-c2ccc(C)cc2)c1` stands “inactive”; under `C=CC(=C)CCC=C(C)C`, “inactive”; under `CCCCCCc1ccc(O)cc1O`, “inactive”.

Read-out in a further experiment: solute carrier (SLC10A1), SLC10A1 (gene 6554)
Kind of experiment: LTEA_HepaRG_SLC10A1: Life Technologies and Expression Analysis (LTEA) Assay for solute carrier (SLC10A1) using HepaRG (AID 2283657; active = hit-call score of the fitted dose curve at least 0.9, where 1 is the maximum; inactive = score below 0.9). To be noted: mRNA level, 48 h; actives raise or lower the signal. An outline of the steps:
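HepaRG, 48 h exposure, 8-pt half-log curve from 100 uM in 0.5% DMSO, duplicates. Read-out: TaqMan qRT-PCR of SLC10A1 mRNA, normalized to three housekeeping genes. Gain/loss fit vs DMSO baseline.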
`CC(C)CCCCCCOC(=O)c1ccc(C(=O)OCCCCCCC(C)C)c(C(=O)OCCCCCCC(C)C)c1`: the result was inactive.
Same read-out and setting: for `O=C(O)c1cccc(Oc2ccccc2)c1` the value was “inactive”.
Turning to `CC(C)c1cccc(C(C)C)c1N1C(=O)c2ccc(O)cc2C1=O`, the AC50 is 78.7 µM (active).
For the molecule `C=CC(=C)CCC=C(C)C`, the molecule was called inactive.

Read-out in a further experiment: matrix metalloproteinase-1 (MMP1), MMP1 (gene 4312)
Kind of experiment: LTEA_HepaRG_MMP1: Life Technologies and Expression Analysis (LTEA) Assay for matrix metalloproteinase-1 (MMP1) using HepaRG (AID 2283658; active = hit-call score of the fitted dose curve at least 0.9, where 1 is the maximum; inactive = score below 0.9). To be noted: mRNA level, 48 h; actives raise or lower the signal. An outline of the steps:
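qRT-PCR (TaqMan, Fluidigm arrays) of MMP1 transcript, normalized against three housekeeping genes and fitted in both directions relative to 0.5% DMSO vehicle. Human HepaRG cultures received duplicate 48 h exposures across 8 points, highest 100 uM with half-log steps.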
Regarding `CC(C)CCCCCCOC(=O)c1ccc(C(=O)OCCCCCCC(C)C)c(C(=O)OCCCCCCC(C)C)c1`, the call was inactive.
Take `O=C(O)c1cccc(Oc2ccccc2)c1`: the call was inactive.
Turning to `CC(C)c1cccc(C(C)C)c1N1C(=O)c2ccc(O)cc2C1=O`, the call was inactive.
Regarding `C=CC(=C)CCC=C(C)C`, the molecule was classed as inactive.
